Active and inactive are the calls of the source. The calls were made as follows: active = hit-call score of the fitted dose curve at least 0.9, where 1 is the maximum; inactive = score below 0.9.
read-out: Cytochrome P450 4A22 (Homo sapiens) (UniProt Q5TCH4); test: LTEA_HepaRG_CYP4A22: Life Technologies and Expression Analysis (LTEA) Assay for Cytochrome P450 4A22 (CYP4A22) using HepaRG (AID 2283495); details: mRNA level, 48 h; actives raise or lower the signal
Experimental: LTEA_HepaRG is a cell based, multiplexed-readout assay that uses HepaRG, a human liver cell line, with measurements taken at 48 hours after chemical dosing on a 96-well plate.LTEA_HepaRG_CYP4A22 is one of 102 assay component(s) measured in the LTEA HepaRG cell culture assay. It is a marker of NR mediated metabolism.Data from the assay component LTEA_HepaRG_CYP4A22 was analyzed into 1 endpoint. This assay endpoint, LTEA_HepaRG_CYP4A22, was analyzed with bidirectional fitting relative to DMSO as the negative control and baseline of activity. Using a type of inducible reporter, measures of mRNA induction for gain or loss-of-signal activity can be used to understand regulation of transcription factor activity. To generalize the intended target to other relatable targets, this assay endpoint is annotated to the cyp intended target family, where the subfamily is xenobiotic metabolism.
A total of 1060 chemcials from the ToxCast library were tested in eight-point concentration-response experiments. Cell culture and cytotoxicity assays were conducted at Thermo Fisher Scientific's Custom Services facility (Madison, WI). A single lot of human HepaRG cells (Thermo Fisher Scientific, Frederick, MD) was used for the cell culture experiments. 96-well format collagen type I coated plates of human HepaRG cells were prepared using established methods. Briefly, cryopreserved HepaRG cells were thawed, plated at a density of approximately 100,000 cells/well in HepaRG Thaw, Plate, and General Purpose media (HPRG770, Thermo Fisher Scientific), and incubated for 48 hours. 0.5% DMSO was selected as vehicle control to balance the requisite need of DMSO in HepaRG cultures to maintain differentiation (for example, baseline metabolism, proportions of hepatocytes vs. cholangiocytes), while enabling further hepatic receptor pathway activation (for example, PXR and CAR) in response to chemical exposure. 48 hours after plating, the culture medium was replaced with HepaRG Serum-Free Incudtion Media. Cells were exposed to each test chemical in duplicate and maintained in CO2 incubators for another 48 hours. Chemical plates were thawed to room temperature and 200x concentrations of treatment groups were prepared. 8-point conentration-reponse curves were made with the highest exposure at 100 uM, followed by half-log dilutions, all in 0.5% DMSO. Each test plate contained variouse controls, induction positive controls (1mM phenobarbital), cytotoxicity positive controls ([…] aflatoxin B1), vehicle controls (0.5% DMSO), and total lysis controls (0.5% DMSO). Cell morphology images were taken using an Essen IncuCyte FLR automated microscope, with six 96-well plates imaged in about 24 minutes. Images were captured and exported and JPEG files. Spent culture media was transfered to black-well plates for the LDH assay, and remaining media was sorted at -80 C for later use. Cells were treated with RLT buffer and frozen until shipped for gene expression analysis. Total RNA was isolated from the cell suspension in 75 uL of Buffer RLT (Qiagen, Germantown, MD 20874) by Quintiles/Expression Analysis (Durham, NC) using a custom isolation procedure. Total RNA from each plate well was transferred to a preamplification plate. Fluidigm's 96.96 Dynamic ArrayTM (Fluidigm, Amsterdam, the Netherlands) technology was used for gene expression analyses by quantitative reverse transcription polymerase chain reaction (qRT-PCR, performed by Quintiles/Expression Analysis, Durham, NC)89. Standard TaqManTM Assays (Applied Biosystems/ThermoFisher Scientific, Foster City, CA) were used to assess the expression of 93 genes selected based on their selectivity and sensitivity to important hepatic receptors known to be modulated by environmental chemicals; importance in human hepatocyte functionality; and hepatotoxicity. […]

outcome, inactive:
CC(C)(c1cc(Br)c(O)c(Br)c1)c1cc(Br)c(O)c(Br)c1
CC1=CC(=O)/C(=C(/C)O)C(=O)O1
CCO[Si](CCCNC(N)=O)(OCC)OCC
CCCCOC(=O)c1ccc(O)cc1
Cc1cn([C@H]2C[C@H](N=[N+]=[N-])[C@@H](CO)O2)c(=O)[nH]c1=O
Cc1ccc(C(C)C)cc1
O=C(O)Cn1c(=O)n(Cc2ccc(Br)cc2F)c(=O)c2ccc(Cl)cc21
Oc1ccccc1
CC(O)CC(C)(C)O (stereo not given)
O=c1c(-c2ccc(O)cc2)coc2cc(O)cc(O)c12
O=CCCCC=O
Oc1ccc2ccccc2c1
CCOC(=O)O[C@H](C)OC(=O)c1ccc2c(c1)cc(C(=O)NC1CCN(C(C)C)CC1)n2Cc1cc(-c2ccc(Cl)s2)on1
CC(C)(C)c1cc(/C=C2\SC(N)=NC2=O)cc(C(C)(C)C)c1O
CCCCCCCCCC(=O)O
c1ccc2ccccc2c1
O=C(OCCCCCCOC(=O)c1ccccc1)c1ccccc1
Clc1cc(Cl)c2c(c1)N=C1CCCCCN1C2
O=C1CCC(C2CCCCC2)CC1
CO[C@H]1/C=C/O[C@@]2(C)Oc3c(C)c(O)c4c(O)c(c(/C=N/N5CCN(C)CC5)c(O)c4c3C2=O)NC(=O)/C(C)=C\C=C\[C@H](C)[C@H](O)[C@@H](C)[C@@H](O)[C@@H](C)[C@H](OC(C)=O)[C@@H]1C
O=C(O)c1ccccc1-n1cc(C(=O)O)c(=O)c2cc(Nc3c(F)cc(F)cc3Cl)c(Cl)cc21
CCCC(=O)OCCC(C)C
CCCCCCCCOc1ccc(C(=O)c2ccccc2)c(O)c1

AC50, active:
CN1C(=O)N(c2ccccc2Br)Cc2cnc(Nc3ccc4c(c3)OCC(CO)O4)nc21 (stereo not given) 50 µM
O=C(O)c1ccccc1C(=O)OCc1ccccc1 23.4 µM
NC(=O)c1nc(-c2cccc(-c3cc(F)ccc3OCC(F)(F)C(F)(F)F)c2)n[nH]1 9.78 µM
CCN(Cc1cccnc1)C(=O)c1cccc(Cl)c1[C@]1(C)C(=O)N(Cc2ccc(OC)cc2OC)c2ccc(Cl)cc21 14.4 µM
CN(C)c1ccc(C(=C2C=CC(=[N+](C)C)C=C2)c2ccc(N(C)C)cc2)cc1 3.65 µM
c1ccc(C[n+]2cccc3ccccc32)cc1 22.6 µM
Cc1ccc2oc(CN(Cc3ccccc3)C(=O)Nc3c(F)cc(F)cc3F)c(-c3ccc(Cl)cc3)c2c1 44.2 µM
Cc1cc2c(cc1C(F)(F)F)N(C(=O)Nc1ccc(Oc3cccnc3C)nc1)CC2 29.6 µM
O=C(Nc1ccc(Cl)cc1)Nc1ccc(Cl)c(Cl)c1 24.2 µM
Cc1occc1C(=O)Nc1ccc(C(=O)N2CCC(F)(F)/C(=C\C(=O)N3CCC(N4CCCCC4)CC3)c3ccccc32)cc1 57.5 µM
CCCOC(=O)c1cc(O)c(O)c(O)c1 4.41 µM
NCc1cccc(C2CCN(C(=O)c3ccc(C#Cc4ccccc4F)o3)CC2)c1 81 µM
C[C@]12CC[C@@H]3c4ccc(O)cc4CC[C@H]3[C@@H]1CC[C@H]2O 76 µM
COc1ccc2cc(S(=O)(=O)N[C@H](CC(=O)N[C@H](Cc3ccc(CN4[C@H](C)CCC[C@@H]4C)cc3)C(=O)N(C)C(C)C)c3ccc4c(c3)OCO4)ccc2c1 2.63 µM
Cc1cc(F)ccc1-c1cc(N2CC[C@@H](O)[C@H]2CO)ncc1N(C)C(=O)C(C)(C)c1cc(C(F)(F)F)cc(C(F)(F)F)c1 16.4 µM
CN(C[C@@H](CC[N+]12CCC(C3CCCCC3)(CC1)CC2)c1ccc(Cl)c(Cl)c1)C(=O)c1cc(C(F)(F)F)cc(C(F)(F)F)c1 22.4 µM
Cc1c2ccccc2c(C)c2c1ccc1ccccc12 51.9 µM

Reference: PubChem BioAssay (EPA / NIEHS)
